Bioassay records deposited in PubChem by several laboratories.
CYP2C19 inh: inhibitors of human CYP2C19; actives 21% (n = 96,000); inhibition, % at 5 µM; CYP2C19 Supersomes, luciferin-H EGE luminescence, 30 min;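 active = CYP2C19 inhibition above a set limit at 5 µM in the primary screen, cut at about 50% in these data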
CYP2C19 act: activators of human cytochrome P450 2C19; recombinant CYP2C19, luciferin-H EGE luminescence; stronger effect = higher value; 0 = fully inhibited enzyme, 1 = untreated enzyme; activation factor at 5 µM; 96,000 tested, under 10 active; AID 1025;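 active = activation factor of at least 2 at 5 µM in the primary screen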
Cav3 T inh: human Cav3.2 channel inhibition, primary screen | O95180 | Cav3.2-expressing cells, Fluo-4 calcium fluorescence FDSS; stronger effect = lower value | B-score at 10 µM | actives 4% (n = 100,000) | AID 449739;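 active = single-dose well whose peak fluorescence ratio is a statistical outlier from its plate by either plate-standardised score or position-corrected B-score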
CYP2C9 inhib: blocks human cytochrome P450 2C9. CYP2C9 Supersomes, luciferin-H conversion, luminescence. inhibition, % at 5 µM. actives 20% (n = 96,000). AID 777;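 active = blocking of liver enzyme CYP2C9 beyond about 50% at 5 µM, limit read from the data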
Target sequence (P11712 whole entry, looked up): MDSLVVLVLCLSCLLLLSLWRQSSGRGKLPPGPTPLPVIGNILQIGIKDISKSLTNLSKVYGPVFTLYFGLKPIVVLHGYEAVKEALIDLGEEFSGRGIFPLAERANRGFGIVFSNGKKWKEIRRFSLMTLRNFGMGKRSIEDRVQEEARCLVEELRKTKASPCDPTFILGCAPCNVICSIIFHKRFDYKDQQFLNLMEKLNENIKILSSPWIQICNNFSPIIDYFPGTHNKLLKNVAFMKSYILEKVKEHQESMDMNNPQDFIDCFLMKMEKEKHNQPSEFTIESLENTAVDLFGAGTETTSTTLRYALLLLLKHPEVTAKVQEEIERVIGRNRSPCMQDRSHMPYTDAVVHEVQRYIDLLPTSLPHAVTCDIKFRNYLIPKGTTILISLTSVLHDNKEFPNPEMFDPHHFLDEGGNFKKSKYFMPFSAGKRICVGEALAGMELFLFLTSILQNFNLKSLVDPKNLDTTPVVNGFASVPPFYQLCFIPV
PTK2B oligo ant: antagonists of human Pyk2 oligomerization | Q14289 | Q293 cells, Pyk2 FERM NanoBiT luminescence; stronger effect = lower value | z-score (the deposit names both 25 µM and 10 µM) | actives 0.83% (n = 99,000) | AID 1347419;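 active = Z-score of -3 or lower, scaled per plate to the spread of control and sample wells; inactive = z-score above -3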;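 note: negative z-score means lost luminescence so less FERM oligomerization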
CYP2C9 activ: activators of human CYP2C9; P11712; recombinant CYP2C9, luciferin-H conversion, luminescence; stronger effect = higher value; factor 1 = untreated enzyme, 0 = blocked; activation factor at 5 µM; actives 1.4% (n = 96,000); AID 1024;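 active = activation factor of 2 or more for CYP2C9 at a 5 µM dose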
Each line names hits and unclear results; the compound was inactive in the other large screens. The list is not random: actives were taken first. Their share in the collection is about 27%.

CCN(CC)C(=O)CSc1nc2ncc(Br)cc2[nH]1	CYP2C19 inh 69
O=c1ccc2cc3c([nH]c4ccc(Br)cc43)oc-2c1O	none
Cc1nc(NC(C)c2ccccc2)c2c3c(sc2n1)CCC3 (centres undefined)	CYP2C19 inh 83.8, CYP2C9 inhib 55.9
O=C(O)CCCN=CC1=C(O)C(C(=O)c2ccccc2)CCC1=O (centres undefined)	none (no result: CYP2C19 inh, CYP2C19 act, CYP2C9 inhib, CYP2C9 activ)
O=C(c1ccccc1)c1nn(-c2ccccc2)c(=O)cc1C(F)(F)F	none
COc1ccc(OC(=O)Nc2ccccc2)cc1	CYP2C19 inh 78, CYP2C9 inhib 67
O=C(C1CCCN(S(=O)(=O)c2cnc[nH]2)C1)N1CCN(Cc2ccccc2)CC1 (centres undefined)	none (no result: PTK2B oligo ant)
O=C(NCCN1CCCC1)C1CC(=O)N(C2CCCCC2)C1 (centres undefined)	none
Cc1ccc(S(=O)(=O)NC2CCCc3ccccc32)cc1C (centres undefined)	Cav3 T inh -4.2
O=C(Nc1cccnc1)c1cccc(S(=O)(=O)N2CCOCC2)c1	none
Cc1ccc(CNC(=O)CSc2nc(C)cc(C)c2C#N)cc1	CYP2C19 inh 57
O=C(CSc1nc2c(sc3ccccc32)c(=O)n1CCc1ccccc1)NCc1ccco1	CYP2C9 inhib 52.1
C=CCNC(=O)COc1ccc(Br)cc1Cl	CYP2C19 inh 93
COc1ccccc1CCC(=O)Nc1nc2ccccc2[nH]1	CYP2C19 inh 62.2
O=C(CN(c1ccc(F)cc1)S(=O)(=O)c1ccc2c(c1)OCCO2)NCc1ccccn1	CYP2C19 inh 95.1, CYP2C9 inhib 64.4
COc1cc(C=O)ccc1OCCSc1ccc(C)cc1	CYP2C19 inh 85, CYP2C9 inhib 68
Cc1nn(Cc2ccccc2Cl)c(C)c1C(=O)Nc1nnc(C2CC2)s1	CYP2C9 inhib 51
Fc1ccc(Cn2cnc3ccccc32)cc1	none
CCOc1ccc2nc(NC3=NC(C)(C)C=C(C)N3)nc(C)c2c1	CYP2C9 inhib 72
COc1cccc(C2=NN(C(=O)c3ccccc3)C(O)(C(F)(F)F)C2)c1 (centres undefined)	CYP2C19 inh 88.8, CYP2C9 inhib 92.4 (no result: Cav3 T inh)
CCN(CCNC(=O)C1CCN(S(=O)(=O)c2cccc3nsnc23)CC1)c1ccccc1	none
Clc1cccc(CSc2ncn(-c3ccccc3)n2)c1	none (no result: CYP2C19 inh, CYP2C19 act, CYP2C9 inhib, CYP2C9 activ)
O=C(CNS(=O)(=O)c1ccc(Br)s1)NCC1COc2ccccc2O1 (centres undefined)	CYP2C9 inhib 64.0
Cc1nc2ccccc2n1C1CCN(CC(=O)NCc2ccc(F)cc2)CC1	none
CN(CC(=O)Nc1ccc2c(c1)OCCO2)S(=O)(=O)c1ccc(Br)s1	CYP2C19 inh 67.7, CYP2C9 inhib 64.5 (no result: Cav3 T inh)
O=c1cc2c(nn1Cc1c(Cl)cccc1Cl)-c1ccccc1CC2	CYP2C9 inhib 50.3
Cc1ccc(OS(=O)(=O)c2ccccc2)c(/C=N/N=C2\NC(=O)C(C)S2)c1 (centres undefined)	none (no result: CYP2C19 inh, CYP2C19 act, CYP2C9 inhib, CYP2C9 activ)
CCC(C)Sc1nc2ccccc2c(=O)[nH]1 (centres undefined)	none (no result: CYP2C19 inh, CYP2C19 act, CYP2C9 inhib, CYP2C9 activ)
O=S(=O)(Nc1nccs1)c1ccc(NS(=O)(=O)c2cccs2)cc1	CYP2C9 inhib 89.6
CC(C)CC(NC=C1C(=O)OC(C)(C)OC1=O)C(=O)O (centres undefined)	none (no result: CYP2C19 inh, CYP2C19 act, Cav3 T inh, CYP2C9 inhib, CYP2C9 activ)
CCCCn1nnnc1SCC(=O)Nc1cccc(C)n1	CYP2C19 inh 65
Cc1cc(C)c2cc(CN(CCO)C(=O)Nc3ccc(F)cc3)c(=O)[nH]c2c1	CYP2C19 inh 74.2
CCOc1ccccc1-n1c(SCC(N)=O)nnc1-c1ccccc1	none
Fc1ccc(-c2nnc(SCc3ncc(-c4ccccc4)o3)n2CC2CCCO2)cc1 (centres undefined)	none
NC(=O)C1(N2CCCCC2)CCN(Cc2nc3ccccc3c(=O)[nH]2)CC1	none
Cc1ccc(S(=O)(=O)N2CCN(c3ccc4nnc(-c5ccccc5)n4n3)CC2)cc1	CYP2C19 inh 94.8, CYP2C9 inhib 99.1 (no result: PTK2B oligo ant)
Cc1cc(C)cc(-n2nnc(C(=O)NCc3ccccc3Cl)c2N)c1	CYP2C9 activ 2.8
Cc1ccc(NC2=C(Cl)C(=O)OC2OC(=O)c2ccco2)cc1 (centres undefined)	CYP2C19 inh 50.5, CYP2C9 inhib 90.8
O=C(CSc1ncn(-c2ccccc2)n1)Nc1nc2ccccc2s1	CYP2C19 inh 64.9, CYP2C9 inhib 64.6
O=S(=O)(Nc1ccc(N2CCCCC2)cc1)c1ccccc1	none (no result: CYP2C19 inh, CYP2C19 act, Cav3 T inh, CYP2C9 inhib, CYP2C9 activ)
CC(=O)N(c1ccccc1)c1nc(C)cc(C)c1C#N	none (no result: CYP2C19 inh, CYP2C19 act, CYP2C9 inhib, CYP2C9 activ)
CC(=O)NCC(=O)OCC(=O)c1ccc2ccccc2c1	none
CSCCC(CO)NC(=O)OCc1ccccc1 (centres undefined)	none
COc1ccc(Cl)cc1N1C(=O)C2CCCN2C1c1cccc(F)c1 (centres undefined)	CYP2C19 inh 53.6 (no result: PTK2B oligo ant)
CC(C)(C)OC(=O)N1CCOCCOCCN(C(=O)OC(C)(C)C)CCOCC1	none
Cc1csc(NC(=O)CSc2ncnc3c2cnn3-c2ccccc2Cl)n1	CYP2C19 inh 90, Cav3 T inh -5.5, CYP2C9 inhib 90
C=C(C)CSc1nnc2n(Cc3ccccc3)c(=O)c3c4c(sc3n12)CCC4	none (no result: Cav3 T inh)
CC1CC(C)CN(C(=O)CCCn2c(=S)[nH]c3ccccc3c2=O)C1 (centres undefined)	CYP2C19 inh 85.2
Cc1cccc(N(C(=O)Cn2nnc3ccccc32)C(C(=O)NCc2ccco2)c2ccncc2)c1C (centres undefined)	none
Clc1ccccc1C1=Nn2c(nnc2-c2ccncc2)SC1	CYP2C19 inh 61.0, CYP2C9 inhib 72.5 (no result: Cav3 T inh)
O=C(COC(=O)c1cccnc1Nc1ccccc1F)NCc1ccc2c(c1)OCO2	none
Cc1ccc2c(CN3C(=O)NC(C)(c4ccc5c(c4)OCO5)C3=O)cc(=O)oc2c1 (centres undefined)	CYP2C19 inh 92, CYP2C9 inhib 98
CCC(=O)Nc1ccc2c(c1)C(=O)N(C1CCCCC1)C2=O	CYP2C9 inhib 53
COC(=O)CSc1nc2ccccc2o1	none
C[C@H]1O[C@H](O[C@H]2[C@H](O)[C@@H](O)[C@@H](O[C@H]3[C@H](O)[C@@H](O)C(O)O[C@@H]3CO)O[C@@H]2CO)[C@H](O)[C@@H](O)[C@@H]1N[C@H]1C=C(CO)[C@@H](O)[C@H](O)[C@H]1O (some centres undefined)	none (no result: CYP2C19 inh, CYP2C19 act, CYP2C9 inhib, PTK2B oligo ant, CYP2C9 activ)
CC(C)(O)C#Cc1ccc(C(=O)NCc2ccccc2)s1	none (no result: CYP2C19 inh, CYP2C19 act, CYP2C9 inhib, CYP2C9 activ)
Cc1cc(C)n(-c2ccc(-n3ccnc3)nn2)n1	CYP2C19 inh 99
Cc1nc2cc(N3CCOCC3)c(NC(=O)C3CC3)cc2c(=O)n1Cc1ccccc1	none (no result: Cav3 T inh)
CCOC(=O)NC(=O)CSc1nnnn1-c1ccccc1	none
